# Source: PubChem BioAssay (EPA / NIEHS)
# Several values for one entry are separate records, joined by “and”; a condition that tells them apart may be missing. Equal values may be shown once. Inconclusive results are not listed. Some structures have more than one record in an assay (separate samples or runs), and their calls can disagree. Activity calls are given as the source filed them. How the source made its calls, unless noted: active means hit-call score of the fitted dose curve at least 0.9, where 1 is the maximum; inconclusive means response in the unintended direction; inactive means score below 0.9.
# Assays:
# [1] = target: Estrogen receptor (Homo sapiens) (UniProt P03372); assay: ATG_hERa_XSP2: Attagene TRANS-FACTORIAL Multi-Species (XSP2) HepG2 Assay for human Estrogen Receptor (ERa) (AID 2283827)
# Sequence of Estrogen receptor (Homo sapiens) (P03372 whole entry, looked up, the tested form may be a part): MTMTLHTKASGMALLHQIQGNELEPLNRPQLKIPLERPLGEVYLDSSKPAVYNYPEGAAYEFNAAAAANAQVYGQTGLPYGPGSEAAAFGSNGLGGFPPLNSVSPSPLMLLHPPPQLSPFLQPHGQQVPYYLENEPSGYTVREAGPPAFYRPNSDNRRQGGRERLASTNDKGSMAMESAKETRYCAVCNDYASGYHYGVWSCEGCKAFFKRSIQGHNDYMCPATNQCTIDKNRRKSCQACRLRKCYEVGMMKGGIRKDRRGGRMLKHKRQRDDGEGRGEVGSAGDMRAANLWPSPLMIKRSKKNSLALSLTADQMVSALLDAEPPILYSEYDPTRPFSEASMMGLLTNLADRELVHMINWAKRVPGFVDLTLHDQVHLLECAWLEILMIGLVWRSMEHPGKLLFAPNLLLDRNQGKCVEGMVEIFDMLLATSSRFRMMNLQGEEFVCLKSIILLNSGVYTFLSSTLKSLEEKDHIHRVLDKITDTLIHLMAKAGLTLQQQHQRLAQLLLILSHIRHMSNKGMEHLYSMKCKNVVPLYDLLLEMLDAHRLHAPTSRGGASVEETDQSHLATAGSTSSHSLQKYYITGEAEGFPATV
# Outline: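 HepG2 cells transiently transfected with multiplexed GAL4-UAS reporters driven by chimeric receptor-Gal4 proteins, dosed 24 h with 3 nM 6-alpha-fluorotestosterone and 1.5 nM norgestrel present. Reporter mRNA by RT-PCR and capillary electrophoresis; gain-of-signal fit versus DMSO.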
# [2] = tested on: frog Estrogen Receptor (ER2), gene 100174814; assay: ATG_frER2_XSP2: Attagene TRANS-FACTORIAL Multi-Species (XSP2) HepG2 Assay for frog Estrogen Receptor (ER2) (AID 2283828)
# Outline: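 Human liver HepG2, transient MRTU transfection (TRANS format, exogenous NR–Gal4). 24 h cpd exposure. Total RNA → RT → PCR → FAM label → HpaI cut → CE. Positive direction vs DMSO.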
# [3] = target: Peroxisome proliferator-activated receptor gamma (Homo sapiens) (UniProt P37231); assay: ATG_hPPARg_XSP2: Attagene TRANS-FACTORIAL Multi-Species (XSP2) HepG2 Assay for human Peroxisome Proliferator-activated Receptor gamma (PPARg) (AID 2283829);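 further: actives raise reporter mRNA above DMSO so AC50 reflects PPARg activation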
# Sequence of Peroxisome proliferator-activated receptor gamma (Homo sapiens) (P37231 whole entry, looked up, the tested form may be a part): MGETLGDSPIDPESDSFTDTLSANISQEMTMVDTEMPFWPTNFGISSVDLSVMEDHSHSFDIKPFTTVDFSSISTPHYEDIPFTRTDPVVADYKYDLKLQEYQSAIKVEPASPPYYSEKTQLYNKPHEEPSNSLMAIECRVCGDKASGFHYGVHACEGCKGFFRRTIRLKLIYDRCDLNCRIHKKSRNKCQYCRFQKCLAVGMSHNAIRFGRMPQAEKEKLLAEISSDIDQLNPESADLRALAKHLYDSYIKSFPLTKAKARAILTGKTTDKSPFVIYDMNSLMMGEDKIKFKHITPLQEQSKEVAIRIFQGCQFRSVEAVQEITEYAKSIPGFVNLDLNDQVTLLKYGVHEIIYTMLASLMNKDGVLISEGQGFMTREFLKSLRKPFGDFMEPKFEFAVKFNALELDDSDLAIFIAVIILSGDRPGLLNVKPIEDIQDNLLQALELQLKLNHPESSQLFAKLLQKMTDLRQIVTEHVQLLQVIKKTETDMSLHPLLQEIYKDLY
# Outline: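 Transient MRTU transfection, HepG2; TRANS format (exogenous NR-Gal4 chimeras). 24 h chemical exposure with 3 nM 6-alpha-fluorotestosterone and 1.5 nM norgestrel present. Readout: reporter mRNA via RT-PCR/CE fluorescence, up-direction vs DMSO.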
# [4] = target: mouse Peroxisome Proliferator-activated Receptor gamma (PPARg), Pparg (gene 19016) (UniProt P37238); assay: ATG_mPPARg_XSP2: Attagene TRANS-FACTORIAL Multi-Species (XSP2) HepG2 Assay for mouse Peroxisome Proliferator-activated Receptor gamma (PPARg) (AID 2283830);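 further: hits are gains in reporter mRNA above DMSO so AC50 marks activation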
# Sequence of mouse Peroxisome Proliferator-activated Receptor gamma (PPARg), Pparg (gene 19016) (P37238 whole entry, looked up, the tested form may be a part): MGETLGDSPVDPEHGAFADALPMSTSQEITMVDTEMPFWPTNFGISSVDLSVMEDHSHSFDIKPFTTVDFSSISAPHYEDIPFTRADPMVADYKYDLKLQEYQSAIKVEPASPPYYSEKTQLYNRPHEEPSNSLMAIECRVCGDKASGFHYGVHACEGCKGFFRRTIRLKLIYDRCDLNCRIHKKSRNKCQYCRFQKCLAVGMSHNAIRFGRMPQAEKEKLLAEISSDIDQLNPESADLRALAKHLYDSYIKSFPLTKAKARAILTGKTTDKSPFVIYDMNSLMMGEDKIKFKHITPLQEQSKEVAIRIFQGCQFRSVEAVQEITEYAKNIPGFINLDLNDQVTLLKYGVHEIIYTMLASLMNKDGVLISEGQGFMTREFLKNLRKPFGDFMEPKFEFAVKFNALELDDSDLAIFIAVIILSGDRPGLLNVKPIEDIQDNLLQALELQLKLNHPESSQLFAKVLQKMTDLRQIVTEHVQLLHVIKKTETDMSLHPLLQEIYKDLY
# Outline: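 HepG2 cells transiently transfected with GAL4-UAS reporter units for chimeric NR-Gal4 proteins including mouse PPARg, exposed 24 h; medium contained 3 nM 6-alpha-fluorotestosterone and 1.5 nM norgestrel. Reporter mRNA quantified by RT-PCR, HpaI digestion and capillary electrophoresis, vs DMSO.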
# [5] = target: Nuclear receptor subfamily 1 group I member 2 (Mus musculus) (UniProt O54915); assay: ATG_mPXR_XSP2: Attagene TRANS-FACTORIAL Multi-Species (XSP1) HepG2 Assay for mouse Pregnane X Receptor (PXR) (AID 2283831)
# Sequence of Nuclear receptor subfamily 1 group I member 2 (Mus musculus) (O54915 whole entry, looked up, the tested form may be a part): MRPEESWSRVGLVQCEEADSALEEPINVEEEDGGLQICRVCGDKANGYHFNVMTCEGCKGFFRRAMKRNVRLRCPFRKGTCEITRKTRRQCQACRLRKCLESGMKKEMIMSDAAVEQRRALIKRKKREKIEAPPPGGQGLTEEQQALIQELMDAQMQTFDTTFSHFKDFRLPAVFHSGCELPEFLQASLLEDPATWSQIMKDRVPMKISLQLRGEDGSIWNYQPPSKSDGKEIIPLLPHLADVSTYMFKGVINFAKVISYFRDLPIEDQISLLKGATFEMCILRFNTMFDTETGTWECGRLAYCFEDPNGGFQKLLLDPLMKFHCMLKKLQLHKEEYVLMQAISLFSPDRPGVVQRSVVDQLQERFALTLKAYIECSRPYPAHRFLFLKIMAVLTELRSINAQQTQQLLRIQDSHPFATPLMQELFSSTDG
# Outline: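 Transient HepG2 transfection, multiplexed GAL4-UAS reporters, NR-GAL4 chimeras. 24 h compound exposure. Readout: reporter mRNA, RT-PCR, fluorescent capillary electrophoresis; positive direction vs DMSO baseline.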
# [6] = target: zebrafish Thyroid Hormone Receptor alpha (TRa), thraa (gene 30670) (UniProt Q98867); assay: ATG_zfTRa_XSP2: Attagene TRANS-FACTORIAL Multi-Species (XSP1) HepG2 Assay for zebrafish Thyroid Hormone Receptor alpha (TRa) (AID 2283832);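 further: actives raise zebrafish TRa-Gal4 reporter transcript above DMSO baseline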
# Sequence of zebrafish Thyroid Hormone Receptor alpha (TRa), thraa (gene 30670) (Q98867 whole entry, looked up, the tested form may be a part): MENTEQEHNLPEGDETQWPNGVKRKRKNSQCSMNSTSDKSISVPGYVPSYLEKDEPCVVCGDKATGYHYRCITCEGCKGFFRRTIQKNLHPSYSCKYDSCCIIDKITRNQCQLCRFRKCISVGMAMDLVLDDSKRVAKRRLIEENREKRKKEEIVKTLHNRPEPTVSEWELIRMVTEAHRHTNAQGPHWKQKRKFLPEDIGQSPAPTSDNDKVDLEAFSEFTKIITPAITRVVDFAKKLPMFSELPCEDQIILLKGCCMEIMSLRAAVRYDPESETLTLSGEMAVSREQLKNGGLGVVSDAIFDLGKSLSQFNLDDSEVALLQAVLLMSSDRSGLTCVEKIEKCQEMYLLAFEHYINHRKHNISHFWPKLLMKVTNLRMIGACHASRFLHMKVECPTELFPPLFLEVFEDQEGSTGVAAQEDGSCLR
# Outline: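 Chimeric receptor-Gal4 activity was assessed in transfected human liver HepG2 cells 24 h after dosing, using reporter transcript levels detected by RT-PCR and capillary electrophoresis. DMSO served as baseline.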
# [7] = tested on: zebrafish Peroxisome Proliferator-activated Receptor gamma (PPARg), gene 557037; assay: ATG_zfPPARg_XSP2: Attagene TRANS-FACTORIAL Multi-Species (XSP2) HepG2 Assay for zebrafish Peroxisome Proliferator-activated Receptor gamma (PPARg) (AID 2283833);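 further: actives increase reporter signal over DMSO so AC50 reflects activation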
# Outline: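 Transfect HepG2 with multiplexed GAL4-UAS reporter constructs; dose chemical 24 h; isolate RNA, reverse-transcribe, PCR-amplify, label and digest reporter products; resolve by capillary electrophoresis. Activity taken as increase over DMSO.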
# [8] = tested on: turtle Thyroid Hormone Receptor, alpha (TRa), gene 101949057; assay: ATG_trTRa_XSP2: Attagene TRANS-FACTORIAL Multi-Species (XSP1) HepG2 Assay for turtle Thyroid Hormone Receptor, alpha (TRa) (AID 2283834);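 further: hits raise reporter mRNA over the DMSO baseline so AC50 marks activators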
# Outline: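 Readout: reporter mRNA induction, fluorescence after RT-PCR, HpaI digestion and capillary electrophoresis. Transiently transfected HepG2, exogenous NR-Gal4 chimera driving GAL4-UAS reporter, 24 h compound exposure. Activity fitted upward relative to DMSO baseline.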
# [9] = ATG_M_61_XSP2: Attagene TRANS-FACTORIAL Multi-Species (XSP2) HepG2 Assay for M61 Transcription Factor (Internal Marker) (AID 2283835; active means hit-call score of the fitted dose curve at least 0.9, where 1 is the maximum; inactive means score below 0.9;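 further: reporter mRNA of an internal background marker read by RT-PCR and capillary electrophoresis; active means a rise in signal above the DMSO baseline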)
# Outline: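 HepG2 cells transiently transfected with multiple GAL4-UAS reporter units; 3 nM 6-alpha-fluorotestosterone and 1.5 nM norgestrel present to stimulate androgen receptor. After 24 h compound exposure, reporter mRNA measured by RT-PCR and capillary electrophoresis fluorescence, gain-of-signal versus DMSO baseline.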
# [10] = target: zebrafish Thyroid Hormone Receptor beta (TRb), thrb (gene 30607) (UniProt Q9PVE4); assay: ATG_zfTRb_XSP2: Attagene TRANS-FACTORIAL Multi-Species (XSP1) HepG2 Assay for zebrafish Thyroid Hormone Receptor beta (TRb) (AID 2283836)
# Sequence of zebrafish Thyroid Hormone Receptor beta (TRb), thrb (gene 30607) (Q9PVE4 whole entry, looked up, the tested form may be a part): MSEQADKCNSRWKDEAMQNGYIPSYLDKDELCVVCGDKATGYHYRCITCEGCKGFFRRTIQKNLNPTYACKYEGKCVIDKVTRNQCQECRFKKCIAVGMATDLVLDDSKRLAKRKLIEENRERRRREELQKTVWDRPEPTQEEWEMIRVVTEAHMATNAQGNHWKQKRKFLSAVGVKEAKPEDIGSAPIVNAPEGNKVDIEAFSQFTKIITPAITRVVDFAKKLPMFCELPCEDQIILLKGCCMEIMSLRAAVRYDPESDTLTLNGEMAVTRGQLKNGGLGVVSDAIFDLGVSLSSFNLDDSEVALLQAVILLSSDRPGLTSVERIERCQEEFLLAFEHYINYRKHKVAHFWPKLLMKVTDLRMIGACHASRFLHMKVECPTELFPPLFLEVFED
# Outline: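 Fluorescence of labelled reporter cDNA fragments, separated by capillary electrophoresis, gives mRNA induction from exogenous NR-Gal4 chimeras in transiently transfected HepG2 cells after 24 h dosing; 3 nM 6-alpha-fluorotestosterone and 1.5 nM norgestrel included in the run.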
# [11] = target: human Thyroid hormone Receptor alpha (TRa), THRA (gene 7067) (UniProt P10827); assay: ATG_hTRa_XSP2: Attagene TRANS-FACTORIAL Multi-Species (XSP2) HepG2 Assay for human Thyroid hormone Receptor alpha (TRa) (AID 2283838)
# Sequence of human Thyroid hormone Receptor alpha (TRa), THRA (gene 7067) (P10827 whole entry, looked up, the tested form may be a part): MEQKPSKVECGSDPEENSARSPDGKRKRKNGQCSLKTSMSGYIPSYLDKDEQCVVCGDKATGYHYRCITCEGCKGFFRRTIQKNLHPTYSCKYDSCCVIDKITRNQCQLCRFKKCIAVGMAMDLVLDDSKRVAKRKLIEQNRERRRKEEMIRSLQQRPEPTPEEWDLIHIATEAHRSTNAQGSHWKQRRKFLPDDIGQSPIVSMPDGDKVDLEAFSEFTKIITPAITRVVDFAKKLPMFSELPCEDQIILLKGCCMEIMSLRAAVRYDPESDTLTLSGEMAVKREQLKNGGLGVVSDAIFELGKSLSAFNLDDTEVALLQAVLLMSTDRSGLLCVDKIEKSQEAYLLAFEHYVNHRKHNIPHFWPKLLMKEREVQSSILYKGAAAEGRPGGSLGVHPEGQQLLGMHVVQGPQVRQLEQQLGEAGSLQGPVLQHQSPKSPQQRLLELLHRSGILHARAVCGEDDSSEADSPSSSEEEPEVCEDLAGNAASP
# Outline: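 HepG2 cells transiently transfected with multiplexed GAL4-UAS reporter units and exogenous NR-GAL4 chimeras; 24 h chemical exposure with 3 nM 6-alpha-fluorotestosterone and 1.5 nM norgestrel present. Reporter mRNA measured by RT-PCR, FAM labelling, HpaI digestion, capillary electrophoresis; gain-of-signal versus DMSO.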
# [12] = target: frog Thyroid hormone Receptor alpha (TRa), thra-a (gene 397942) (UniProt P15204); assay: ATG_frTRa_XSP2: Attagene TRANS-FACTORIAL Multi-Species (XSP2) HepG2 Assay for frog Thyroid hormone Receptor alpha (TRa) (AID 2283839)
# Sequence of frog Thyroid hormone Receptor alpha (TRa), thra-a (gene 397942) (P15204 whole entry, looked up, the tested form may be a part): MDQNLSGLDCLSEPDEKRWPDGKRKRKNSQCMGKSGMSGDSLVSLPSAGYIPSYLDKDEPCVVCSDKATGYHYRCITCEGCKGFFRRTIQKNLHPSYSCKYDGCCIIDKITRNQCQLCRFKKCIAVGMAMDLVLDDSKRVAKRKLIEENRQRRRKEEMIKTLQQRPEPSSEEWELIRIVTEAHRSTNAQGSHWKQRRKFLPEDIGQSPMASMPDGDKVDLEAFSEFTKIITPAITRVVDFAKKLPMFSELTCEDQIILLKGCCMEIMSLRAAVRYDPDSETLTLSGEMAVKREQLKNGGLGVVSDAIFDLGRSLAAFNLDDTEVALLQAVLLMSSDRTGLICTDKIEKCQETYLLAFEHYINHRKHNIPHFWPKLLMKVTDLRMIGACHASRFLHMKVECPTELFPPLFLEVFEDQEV
# Outline: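 Read-out: fluorescent reporter-transcript fragments resolved by capillary electrophoresis after RT-PCR and HpaI cut. Human HepG2 liver cells carry a transfected frog TRα-Gal4 chimera driving a UAS reporter; 24 h exposure, DMSO baseline, positive-direction fit.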
# [13] = target: human Thyroid hormone Receptor beta (TRb), THRB (gene 7068) (UniProt P10828); assay: ATG_hTRb_XSP2: Attagene TRANS-FACTORIAL Multi-Species (XSP2) HepG2 Assay for human Thyroid hormone Receptor beta (TRb) (AID 2283840);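 further: actives raise reporter mRNA so potency reflects agonist-like gain of signal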
# Sequence of human Thyroid hormone Receptor beta (TRb), THRB (gene 7068) (P10828 whole entry, looked up, the tested form may be a part): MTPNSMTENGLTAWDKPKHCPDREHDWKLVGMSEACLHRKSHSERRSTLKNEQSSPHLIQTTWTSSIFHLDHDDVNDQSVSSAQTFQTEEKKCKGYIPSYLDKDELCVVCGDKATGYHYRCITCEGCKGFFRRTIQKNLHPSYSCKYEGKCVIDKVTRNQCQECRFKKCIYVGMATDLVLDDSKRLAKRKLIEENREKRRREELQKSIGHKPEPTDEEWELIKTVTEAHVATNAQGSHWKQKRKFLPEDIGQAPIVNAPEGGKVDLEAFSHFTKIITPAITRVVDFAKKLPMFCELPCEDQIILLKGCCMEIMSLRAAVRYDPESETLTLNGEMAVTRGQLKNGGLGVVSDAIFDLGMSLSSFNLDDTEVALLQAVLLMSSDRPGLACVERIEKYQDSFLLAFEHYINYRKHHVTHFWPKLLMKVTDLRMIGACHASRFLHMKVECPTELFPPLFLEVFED
# Outline: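 Read-out: reporter mRNA induction (RT-PCR, 6-FAM labeling, capillary electrophoresis), gain-of-signal relative to DMSO baseline. Transiently transfected HepG2 TRANS multiplex (NR-Gal4 chimeras, GAL4-UAS reporters), 24 h chemical exposure; medium contained 3 nM 6-alpha-fluorotestosterone plus 1.5 nM norgestrel.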
# [14] = tested on: Sodium/Iodide Symporter (NIS), SLC5A5 (gene 6528); assay: CPHEA_Stoker_NIS_Inhibition_RAIU: CPHEA's Radioactive Iodide Uptake (RAIU) Assay for Sodium/Iodide Symporter (NIS) Inhibition, Stoker and Laws Labs (AID 2283841)
# Outline: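 Iodide uptake read as CPM of intracellular 125I (final 329 pM) after 2 h room-temperature exposure in HEPES-buffered HBSS, pH 7.4. Human NIS-expressing HEK293T cells; six concentrations 0.001–100 uM, 0.5% DMSO, normalised to DMSO wells.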
# [15] = CPHEA_Stoker_NIS_Cytotoxicity: Cytotoxicity Assessment for CPHEA's Radioactive Iodide Uptake (RAIU) Assay for Sodium/Iodide Symporter (NIS) Inhibition, Stoker and Laws Labs (AID 2283897);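 on AC50: active means loss of ATP signal versus DMSO meaning cytotoxicity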
# Outline: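 CellTiter-Glo ATP luminescence gauged viability in HEK293T cells expressing human NIS after 2 h chemical exposure. Concentrations ran 0.001–100 uM in 0.5% DMSO; DMSO served as baseline for the loss-of-signal fit.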
# [16] = CEETOX_H295R_11DCORT_noMTC: CeeTox H295R High-throughput Steroidogenesis Assay for 11-Deoxycortisol (11DCORT), maximum tolerated concentration (MTC) filtered results only (AID 2283911; active means hit-call score of the fitted dose curve at least 0.9, where 1 is the maximum; inactive means score below 0.9); settings: actives raise or lower the signal
# Outline: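 H295R, OECD 456-based; 10 uM forskolin 48 h → compound (0.1% DMSO) 48 h → medium extracted, 11DCORT by LC-MS/MS. Gain/loss vs DMSO control, all concentrations kept regardless of MTT viability.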
# [17] = ATG_M_32_XSP2: Attagene TRANS-FACTORIAL Multi-Species (XSP2) HepG2 Assay for M19 Transcription Factor (Internal Marker) (AID 2283826)
# Outline: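 Read-out: fluorescent reporter mRNA fragments resolved by capillary electrophoresis after RT-PCR, gain-of-signal versus DMSO baseline. Cells were human HepG2 carrying transfected multi-reporter units, exposed 24 h. Medium contained 3 nM 6-alpha-fluorotestosterone plus 1.5 nM norgestrel.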
smiles,measurement,setting,value
CC(O)(CS(=O)(=O)c1ccc(F)cc1)C(=O)Nc1ccc(C#N)c(C(F)(F)F)c1 (centres undefined),outcome,[1],inactive
same,outcome,[2],inactive
same,outcome,[3],inactive
same,AC50,[4],46.2 µM (active)
same,outcome,[4],inactive
same,AC50,[5],4.25 µM (active)
same,outcome,[6],inactive
same,outcome,[7],inactive
same,outcome,[8],inactive
same,outcome,[9],inactive
same,outcome,[10],inactive
same,outcome,[11],inactive
same,outcome,[12],inactive
same,AC50,[13],155 µM (active)
same,outcome,[13],inactive
same,AC50,[14],9.92 µM (active)
same,AC50,[15],88.7 µM (active)
CC(C)N(C(=O)CCl)c1ccccc1,outcome,[14],inactive
same,outcome,[15],inactive
CCC[CH2][Sn]([Cl])([Cl])[CH2]CCC,AC50,[14],3.24 µM (active)
same,outcome,[15],inactive
Oc1c(Br)cc(Br)cc1Br,outcome,[14],inactive
same,outcome,[15],inactive
Cc1cc(Cl)ccc1N,outcome,[16],inactive
CCOCn1c(-c2ccc(Cl)cc2)c(C#N)c(Br)c1C(F)(F)F,AC50,[14],0.616 µM (active)
same,outcome,[15],inactive
CCC[CH2][Sn]([CH2]CCC)([CH2]CCC)[CH2]CCC,outcome,[14],inactive
same,outcome,[15],inactive
Cc1cc(Cl)ccc1OC(C)C(=O)O (centres undefined),outcome,[14],inactive
O=S1OC[C@@H]2[C@H](CO1)[C@]1(Cl)C(Cl)=C(Cl)[C@@]2(Cl)C1(Cl)Cl (some centres undefined),outcome,[14],inactive
same,outcome,[15],inactive
C=CC(Cl)CCl (centres undefined),outcome,[14],inactive
same,outcome,[15],inactive
CC1(C)[C@H](C(=O)O[C@H](C#N)c2cccc(Oc3ccccc3)c2)[C@@H]1/C=C(\Cl)C(F)(F)F,outcome,[14],inactive
CCCCCCCCCCCCOS(=O)(=O)O,outcome,[14],inactive
same,outcome,[15],inactive
O=c1oc2ccccc2c(O)c1C(CC(O)c1ccc(-c2ccc(Br)cc2)cc1)c1ccccc1 (centres undefined),outcome,[17],inactive
same,outcome,[2],inactive
same,AC50,[3],1.64 µM (active)
same,AC50,[4],2.5 µM (active)
same,AC50,[5],31.6 µM (active)
same,AC50,[7],6.09 µM (active)
same,outcome,[8],inactive
same,outcome,[10],inactive
same,outcome,[13],inactive
CCOP(=S)(OCC)O/N=C(\C#N)c1ccccc1,AC50,[2],16.1 µM (active) and 2.28 µM (active)
same,AC50,[3],27.4 µM (active) and 10.3 µM (active)
same,AC50,[4],22.4 µM (active) and 15.5 µM (active)
same,AC50,[5],4.3 µM (active) and 2.37 µM (active)
same,outcome,[6],inactive
same,outcome,[7],inactive
same,outcome,[8],inactive
same,outcome,[9],inactive
same,outcome,[10],inactive
same,outcome,[11],inactive
same,outcome,[12],inactive
same,outcome,[13],inactive
same,outcome,[14],inactive
same,outcome,[15],inactive
